# The supplement of paper PMC12494721
# Where a name gives a salt, the structure may show the parent alone.
# How the values were obtained:
# Conditions in all cases: incubation time: 27 h, anaerobic, 37 °C;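 for the amine columns active = adjusted P below 0.05 in both replicates with a change the same way and a mean fold change under 0.8 or over 1.25; inactive = the rest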
# [1] = test system: Clostridium sporogenes DSM 1664; experiment: growth (OD595) fold change vs plate DMSO controls (fold change (ratio)); higher = more growth
# How it was run: (§1)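 The 96-well mGAM cultures had been kept anaerobic for 27 h at 37 °C before being shaken and read at 595 nm. Blank subtraction, compound background correction with 20 µM compound solutions in water, and a calibration factor of 5 turned the readings into OD. Growth is given as the fold change versus the median of plate DMSO controls. Fold changes above 1.5 were set to NA, and the values are means of 2 biological replicates.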
# Escherichia coli IAI1 [2] = experiment: as above
# How it was run: as §1
# [3] = test system: Klebsiella aerogenes DSM 30053; experiment: as above
# How it was run: as §1
# [4] = test system: Ruminococcus gnavus DSM 108212; experiment: as above
# How it was run: as §1
# [5] = test system: Klebsiella aerogenes DSM 30053; experiment: fold change of Histamine concentration vs plate DMSO controls (fold change (ratio)); higher = more amine produced, active = hit call of the paper (significant change in both replicates, either direction)
# How it was run: (§2)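 Using LC–triple-quadrupole MS with dynamic MRM, amines were quantified against external calibration curves and corrected for drift within each batch. Samples were whole anaerobic mGAM cultures of four gut strains, grown 27 h at 37 °C from OD 0.1 before 1:1 dilution, extracted with cold acetonitrile/methanol containing 0.1% formic acid and centrifuged. Compounds were present at 20 µM final (sweeteners at 50 µM final). The numbers are fold changes versus plate DMSO controls, each the mean of 2 biological replicates.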
# [6] = test system: Clostridium sporogenes DSM 1664; experiment: fold change of Tryptamine concentration vs plate DMSO controls (fold change (ratio)); higher = more amine produced, active = hit call of the paper (significant change in both replicates, either direction)
# How it was run: as §2
# [7] = test system: Ruminococcus gnavus DSM 108212; experiment: as above
# How it was run: as §2
# Escherichia coli IAI1 [8] = experiment: fold change of Putrescine concentration vs plate DMSO controls (fold change (ratio)); higher = more amine produced, active = hit call of the paper (significant change in both replicates, either direction)
# How it was run: as §2
# [9] = test system: Klebsiella aerogenes DSM 30053; experiment: as above
# How it was run: as §2
# Escherichia coli IAI1 [10] = experiment: fold change of Cadaverine concentration vs plate DMSO controls (fold change (ratio)); higher = more amine produced, active = hit call of the paper (significant change in both replicates, either direction)
# How it was run: as §2
# [11] = test system: Klebsiella aerogenes DSM 30053; experiment: as above
# How it was run: as §2
# [12] = test system: Ruminococcus gnavus DSM 108212; experiment: fold change of 2-Phenylethylamine concentration vs plate DMSO controls (fold change (ratio)); higher = more amine produced, active = hit call of the paper (significant change in both replicates, either direction)
# How it was run: as §2
SMILES,growth [1],growth (Escherichia coli IAI1 [2]),growth [3],growth [4],fold change of Histamine concentration [5],fold change of Tryptamine concentration [6],fold change of Tryptamine concentration [7],fold change of Putrescine concentration (Escherichia coli IAI1 [8]),fold change of Putrescine concentration [9],fold change of Cadaverine concentration (Escherichia coli IAI1 [10]),fold change of Cadaverine concentration [11],fold change of 2-Phenylethylamine concentration [12]
CN1CCN(C(c2ccccc2)c2ccc(Cl)cc2)CC1 (centres undefined) [Chlorcyclizine hydrochloride] (20 µM),1.15,1.16,0.997,0.999,1.09 (inactive),0.979 (inactive),0.89 (inactive),1.14 (inactive),1 (inactive),0.889 (inactive),0.981 (inactive),0.919 (inactive)
C=CC(N)CCC(=O)O (centres undefined) [Vigabatrin hydrochloride] (20 µM),1.11,1.06,1.17,0.977,0.856 (inactive),0.993 (inactive),1.02 (inactive),1.02 (inactive),1.01 (inactive),0.978 (inactive),1.03 (inactive),1 (inactive)
CN(Cc1cnc2nc(N)nc(N)c2n1)c1ccc(C(=O)N[C@@H](CCC(=O)O)C(=O)O)cc1 [Amethopterin] (20 µM),1.08,1.02,1.09,1.42,0.922 (inactive),0.975 (inactive),0.892 (inactive),1 (inactive),1 (inactive),1 (inactive),1.02 (inactive),0.832 (inactive)
Cc1nnc(NS(=O)(=O)c2ccc(N)cc2)s1 [Sulfamethizole] (20 µM),0.987,1.05,1.06,1.12,0.935 (inactive),0.928 (inactive),0.884 (inactive),0.961 (inactive),0.981 (inactive),1.03 (inactive),0.995 (inactive),0.815 (inactive)
O=C1CC2(CCCC2)CC(=O)N1CCCCN1CCN(c2ncccn2)CC1 [Buspirone hydrochloride] (20 µM),0.958,1.07,0.968,0.992,1.09 (inactive),1.05 (inactive),1.05 (inactive),1.02 (inactive),1.01 (inactive),1.05 (inactive),0.99 (inactive),1.05 (inactive)
N=C(N)NC(=O)c1nc(Cl)c(N)nc1N [Amiloride hydrochloride dihydrate] (20 µM),0.984,0.951,0.984,0.948,0.982 (inactive),0.98 (inactive),1.09 (inactive),1.03 (inactive),0.94 (inactive),0.987 (inactive),1.05 (inactive),1.08 (inactive)
CC(C)[C@H](N)C(=O)OCCOCn1cnc2c(=O)nc(N)[nH]c21 [Valacyclovir hydrochloride] (20 µM),1.06,0.958,0.98,0.538,1.09 (inactive),0.989 (inactive),1.02 (inactive),0.954 (inactive),1.03 (inactive),0.987 (inactive),0.999 (inactive),0.997 (inactive)
CC1=C(C)C(=O)C(C(CCCCCC(=O)O)c2ccccc2)=C(C)C1=O (centres undefined) [Seratrodast] (20 µM),0.927,0.998,1,0.979,1 (inactive),1.01 (inactive),0.908 (inactive),1.05 (inactive),1.02 (inactive),0.965 (inactive),1.01 (inactive),0.899 (inactive)
c1coc(CNc2ncnc3[nH]cnc23)c1 [Kinetin] (20 µM),0.818,1.05,0.962,0.855,0.974 (inactive),0.976 (inactive),1.01 (inactive),1.08 (inactive),1.01 (inactive),0.999 (inactive),1.01 (inactive),1.04 (inactive)
CN(C)[C@@H]1C(=O)C(C(N)=O)=C(O)[C@@]2(O)C(=O)C3=C(O)c4c(O)ccc(Cl)c4[C@@H](O)[C@H]3C[C@@H]12 [Demeclocycline hydrochloride] (20 µM),0,0.0384,0.0385,0.802,0.107 (active),0.0455 (active),0.319 (active),0.239 (active),0.472 (active),0.225 (active),0.547 (active),0.364 (active)
O=C(O)c1cccnc1Nc1cccc(C(F)(F)F)c1 [Niflumic acid] (20 µM),0.913,1.08,0.996,1.32,1.05 (inactive),1.04 (inactive),1.02 (inactive),1.08 (inactive),1.01 (inactive),0.996 (inactive),0.993 (inactive),0.988 (inactive)
Cn1c([N+](=O)[O-])cnc1COC(N)=O [Ronidazole] (20 µM),0.00699,1.05,0.963,0.0625,0.617 (active),0.0193 (active),0.0355 (active),0.99 (inactive),0.97 (inactive),1.17 (inactive),1.03 (inactive),0.0387 (active)
